PubChem BioAssay AID1159580 (chemical genetic matrix, 2015)
Out of some 5,500 compounds screened, about 2,000 (36%) were called active. Another 18% or so got no clear call; they are omitted. Cut-off read from the data, not from the text of the source: active = normalized growth mostly below about 0.91 (no sharp cut-off); inconclusive = no clear call, values can overlap the other calls; inactive = mostly above about 0.92. The list shows a part of the results.

Assay: chemical genetic growth profiling, strain panel (AID 1159580);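 note: tested at 20 µM; growth read once vehicle control cultures reached saturation at 30 °C; 1 = growth at the plate median or of vehicle wells; lower values mean less growth of the strain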
Conditions: growth OD

Measured: normalized growth

CC(C)CC(N(C)C)C1(c2ccc(Cl)cc2)CCC1 (configuration not stated)
inactive: S. cerevisiae deletion strains, locus YJR075W, strain HOC1, stronger effect = lower value 0.995 | S. cerevisiae deletion strains, locus YKL009W, strain mrt4, stronger effect = lower value 1.03 | S. cerevisiae deletion strains, locus YKL068W, stronger effect = lower value 1.01 | S. cerevisiae deletion strains, locus YKL085W, strain MDH1 (second series), stronger effect = lower value 1.01 | S. cerevisiae deletion strains, locus YKL085W, strain MDH1, stronger effect = lower value 1.01 | S. cerevisiae deletion strains, locus YKL160W, strain elf1, stronger effect = lower value 1.02 | S. cerevisiae deletion strains, locus YKL190W, strain CNB1, stronger effect = lower value 0.997 | S. cerevisiae deletion strains, locus YKR001C, strain vps1, stronger effect = lower value 1.02 | S. cerevisiae deletion strains, locus YKR026C, strain gcn3, stronger effect = lower value 1.01 | S. cerevisiae deletion strains, locus YKR091W, strain srl3, stronger effect = lower value 1.01 | S. cerevisiae deletion strains, locus YLL001W, strain dnm1, stronger effect = lower value 1.01 | S. cerevisiae deletion strains, locus YLL026W, stronger effect = lower value 1.01 | S. cerevisiae deletion strains, locus YLL041C, strain sdh2, stronger effect = lower value 1 | S. cerevisiae deletion strains, locus YLR027C, strain aat2, stronger effect = lower value 1.02 | S. cerevisiae deletion strains, locus YLR039C, strain RIC1, stronger effect = lower value 1.13 | S. cerevisiae deletion strains, locus YLR058C, strain SHM2, stronger effect = lower value 1.01 | S. cerevisiae deletion strains, locus YLR102C, strain apc9, stronger effect = lower value 1.01 | S. cerevisiae deletion strains, locus YLR113W, strain HOG1, stronger effect = lower value 0.995 | S. cerevisiae deletion strains, locus YLR221C, strain rsa3, stronger effect = lower value 0.994 | S. cerevisiae deletion strains, locus YLR258W, strain gsy2, stronger effect = lower value 1 | S. cerevisiae deletion strains, locus YLR262C, strain YPT6 (second series), stronger effect = lower value 1.05 | S. cerevisiae deletion strains, locus YLR262C, strain YPT6, stronger effect = lower value 1.11 | S. cerevisiae deletion strains, locus YLR268W, strain sec22, stronger effect = lower value 1.02 | S. cerevisiae deletion strains, locus YLR320W, strain mms22, stronger effect = lower value 0.989 | S. cerevisiae deletion strains, locus YLR330W, strain CHS5, stronger effect = lower value 1 | S. cerevisiae deletion strains, locus YLR342W, strain FKS1 (second series), stronger effect = lower value 1.01 | S. cerevisiae deletion strains, locus YLR342W, strain FKS1, stronger effect = lower value 1.01 | S. cerevisiae deletion strains, locus YLR357W, strain rsc2, stronger effect = lower value 1.01 | S. cerevisiae deletion strains, locus YLR370C, strain arc18, stronger effect = lower value 1.01 | S. cerevisiae deletion strains, locus YLR371W, strain rom2, stronger effect = lower value 1.01 | S. cerevisiae deletion strains, locus YLR384C, strain iki3, stronger effect = lower value 1.02 | S. cerevisiae deletion strains, locus YLR418C, strain cdc73, stronger effect = lower value 1.05 | S. cerevisiae deletion strains, locus YML016C, strain PPZ1, stronger effect = lower value 1.02 | S. cerevisiae deletion strains, locus YML032C, strain rad52, stronger effect = lower value 1.02 | S. cerevisiae deletion strains, locus YML120C, strain ndi1, stronger effect = lower value 1.01 | S. cerevisiae deletion strains, locus YML124C, strain tub3, stronger effect = lower value 1.01 | S. cerevisiae deletion strains, locus YMR058W, strain fet3, stronger effect = lower value 1.01 | S. cerevisiae deletion strains, locus YMR078C, strain ctf18, stronger effect = lower value 1.02 | S. cerevisiae deletion strains, locus YMR125W, strain sto1, stronger effect = lower value 0.979 | S. cerevisiae deletion strains, locus YMR129W, stronger effect = lower value 1.01 | S. cerevisiae deletion strains, locus YMR205C, strain PFK2, stronger effect = lower value 1.01 | S. cerevisiae deletion strains, locus YMR223W, strain ubp8, stronger effect = lower value 1.01 | S. cerevisiae deletion strains, locus YMR231W, strain pep5, stronger effect = lower value 0.989 | S. cerevisiae deletion strains, locus YMR263W, strain SAP30, stronger effect = lower value 0.999 | S. cerevisiae deletion strains, locus YMR307W, strain GAS1, stronger effect = lower value 1.01 | S. cerevisiae deletion strains, locus YNL067W, strain RPL9B, stronger effect = lower value 0.992 | S. cerevisiae deletion strains, locus YNL071W, strain lat1, stronger effect = lower value 1.01 | S. cerevisiae deletion strains, locus YNL128W, strain TEP1, stronger effect = lower value 0.987 | S. cerevisiae deletion strains, locus YNL153C, strain GIM3, stronger effect = lower value 1.01 | S. cerevisiae deletion strains, locus YNL183C, strain NPR1, stronger effect = lower value 0.972 | S. cerevisiae deletion strains, locus YNL209W, strain ssb2, stronger effect = lower value 0.996 | S. cerevisiae deletion strains, locus YNL233W, strain BNI4, stronger effect = lower value 1.01 | S. cerevisiae deletion strains, locus YNL248C, strain rpa49, stronger effect = lower value 0.997 | S. cerevisiae deletion strains, locus YNL250W, strain rad50, stronger effect = lower value 1 | S. cerevisiae deletion strains, locus YNL271C, strain bni1, stronger effect = lower value 1.02 | S. cerevisiae deletion strains, locus YNL298W, strain CLA4, stronger effect = lower value 1.02 | S. cerevisiae deletion strains, locus YNL307C, strain MCK1, stronger effect = lower value 1.03 | S. cerevisiae deletion strains, locus YNL322C, strain KRE1 (second series), stronger effect = lower value 1 | S. cerevisiae deletion strains, locus YNL322C, strain KRE1, stronger effect = lower value 1 | S. cerevisiae deletion strains, locus YNR049C, strain mso1, stronger effect = lower value 0.996 | S. cerevisiae deletion strains, locus YNR052C, strain pop2, stronger effect = lower value 1.01 | S. cerevisiae deletion strains, locus YOL006C, strain TOP1, stronger effect = lower value 1.03 | S. cerevisiae deletion strains, locus YOL012C, strain htz1 0.875 | S. cerevisiae deletion strains, locus YOL147C, strain pex11, stronger effect = lower value 1 | S. cerevisiae deletion strains, locus YOR001W, strain rrp6, stronger effect = lower value 1.02 | S. cerevisiae deletion strains, locus YOR061W, strain CKA2, stronger effect = lower value 1.01 | S. cerevisiae deletion strains, locus YOR069W, strain VPS5, stronger effect = lower value 0.992 | S. cerevisiae deletion strains, locus YOR070C, strain gyp1, stronger effect = lower value 0.997 | S. cerevisiae deletion strains, locus YOR080W, strain dia2, stronger effect = lower value 1.01 | S. cerevisiae deletion strains, locus YOR083W, strain WHI5, stronger effect = lower value 1 | S. cerevisiae deletion strains, locus YOR106W, strain vam3, stronger effect = lower value 1.03 | S. cerevisiae deletion strains, locus YOR136W, strain idh2, stronger effect = lower value 1.02 | S. cerevisiae deletion strains, locus YOR144C, strain elg1, stronger effect = lower value 1.02 | S. cerevisiae deletion strains, locus YOR184W, strain ser1, stronger effect = lower value 1.03 | S. cerevisiae deletion strains, locus YOR231W, strain MKK1, stronger effect = lower value 1.03 | S. cerevisiae deletion strains, locus YOR265W, strain rbl2, stronger effect = lower value 1.02 | S. cerevisiae deletion strains, locus YOR270C, strain vph1, stronger effect = lower value 0.991 | S. cerevisiae deletion strains, locus YOR290C, strain snf2, stronger effect = lower value 0.99 | S. cerevisiae deletion strains, locus YOR316C, strain cot1, stronger effect = lower value 1.01 | S. cerevisiae deletion strains, locus YPL051W, strain arl3, stronger effect = lower value 0.997 | S. cerevisiae deletion strains, locus YPL055C, strain LGE1, stronger effect = lower value 0.999 | S. cerevisiae deletion strains, locus YPL078C, strain atp4, stronger effect = lower value 1.02 | S. cerevisiae deletion strains, locus YPL106C, strain sse1, stronger effect = lower value 0.988 | S. cerevisiae deletion strains, locus YPL240C, strain hsp82, stronger effect = lower value 1.02 | S. cerevisiae deletion strains, locus YPL241C, strain CIN2, stronger effect = lower value 0.995 | S. cerevisiae deletion strains, locus YPL256C, strain CLN2, stronger effect = lower value 1.01 | S. cerevisiae deletion strains, locus YPR119W, strain clb2, stronger effect = lower value 1.01 | S. cerevisiae deletion strains, locus YPR141C, strain kar3, stronger effect = lower value 1.01 | S. cerevisiae deletion strains, locus YPR163C, strain tif3, stronger effect = lower value 1.02 | S. cerevisiae deletion strains, locus YPR167C, strain met16, stronger effect = lower value 1.02 | S. cerevisiae deletion strains, strain wtn01, stronger effect = lower value 1.03 | S. cerevisiae strains, strain wild type, stronger effect = lower value 0.98
